# In PubChem BioAssay AID602250 (The Scripps Research Institute Molecular Screening Center, 2012):
# Out of some 360,000 compounds screened, about 2,200 (0.61%) were called active.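 The calls were made as follows: active = inhibition above a per-plate cutoff, the plate's mean sample inhibition plus 3 SD (cut at about 24% in these data); inactive = the rest.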 The full list was thinned out, with actives kept by preference.
# Assay: nonselective inhibitors of ATP calcium response in CHO-K1, primary screen, counter-screen for M1 antagonist project, cell-based, Fluo-8 calcium fluorescence, full deck, 1536-well (AID 602250);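 also: 0% = DMSO plus EC80 ATP and 100% = DMSO alone without ATP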
# Conditions: CHO-K1 parental, ATP-induced calcium, Fluo-8 fluorescence; at 3 µM; active compounds read high
row,Structure (SMILES),inhibition
1,Cc1onc(-c2c(F)cccc2Cl)c1C(=O)N(C)CC(=O)Nc1cccc(F)c1,-0.6% (inactive)
2,Cc1cc(C)c2oc(C(=O)Nc3ccc(S(=O)(=O)Nc4nccc(C)n4)cc3)cc(=O)c2c1,-10.7% (inactive)
3,Cn1cncc1COC(=O)c1ccc(Cl)cc1,9.06% (inactive)
4,COc1ccc(CC(=O)Nc2nc(-c3ccc(F)c(F)c3)cs2)cc1OC,32.9% (active)
5,CCN1C(=O)C(C(=O)NC(C)c2ccccc2)C2CC1(C)Oc1ccccc12 (stereo unspecified),-9.9% (inactive)
6,Cc1ccc(S(=O)(=O)c2ccc(Cl)cc2)cc1S(=O)(=O)NC(C(=O)O)C(C)C (stereo unspecified),-0.98% (inactive)
7,Cc1ccc(C(=O)N/C(=C\c2ccco2)C(=O)NC2CCS(=O)(=O)C2)cc1 (stereo unspecified),-6.64% (inactive)
8,CCC1=NN(C(=O)Cc2ccc([N+](=O)[O-])cc2)C(O)(c2ccc(Br)cc2)C1 (stereo unspecified),-13.2% (inactive)
9,COc1ccccc1C(=O)Nc1cccc(C(=O)N2CCOCC2)c1,-9.07% (inactive)
10,C[C@H](NC(=O)[C@@H]1CCCN1C(=O)[C@@H]1CCCN1C(=O)c1ccccc1)c1ccccc1,-24.1% (inactive)
11,Cn1c(SCC(=O)NC2CCCCC2)nnc1-c1ccc(N)cc1,3.52% (inactive)
12,Cc1nn(Cc2ccccc2)c(C)c1C(=O)N1CCN(CC(=O)Nc2ccccc2Cl)CC1,23.9% (active)
13,CCC1(C(=O)c2ccccc2)C(c2cccc([N+](=O)[O-])c2)C1(C(=O)OC)C(=O)OC (stereo unspecified),-5.15% (inactive)
14,O=C(c1ccc(S(=O)(=O)N2CCOCC2)cc1)N1CCN(c2ccccc2)CC1,24.7% (active)
15,CC(=O)N1CCc2c(sc(NC(=O)CCS(=O)(=O)c3ccccc3)c2C#N)C1,0.29% (inactive)
16,c1ccc(C(=NNc2nc3ccccc3s2)c2ccccn2)cc1,35.5% (active)
17,CN(C)c1ccc(CSc2ccccc2)cc1,-21.6% (inactive)
18,O=C(NNc1nc(N2CCCC2)nc(N2CCCC2)n1)c1ccccc1,-8.06% (inactive)
19,CCN(CC)CCn1c2c(c(SCC(=O)Nc3ccc(C(C)C)cc3)nc1=O)CCC2,-0.47% (inactive)

row,Structure (SMILES),inhibition
1,O=C1NC(=O)C2C1C(c1ccc([N+](=O)[O-])cc1)=NN2Cc1ccccc1 (stereo unspecified),-6.56% (inactive)
2,CCOc1ccccc1NC(=S)NC(=O)CCc1ccccc1,-6.79% (inactive)
3,Cc1ccc(NC(=O)Nc2ccc3oc(C)nc3c2)cc1,-8.85% (inactive)
4,O=C(Nc1ccccc1)Nc1nnc(COc2ccccc2F)s1,7.01% (inactive)
5,O=C(COc1ncnc2c(Cl)cc(Cl)cc12)N1CCN(S(=O)(=O)c2ccccc2)CC1,-14% (inactive)
6,O=C1CN(C(=O)COC(=O)c2cnc(Cl)c(Cl)c2)c2ccccc2N1,-25% (inactive)
7,O=C(NCCN1CCOCC1)[C@H](Cc1ccccc1)N1C(=O)c2ccccc2C1=O,-4.92% (inactive)
8,CSc1nccc(NC(=O)c2ccc(C(C)(C)C)cc2)n1,24.6% (active)
9,CC(=O)Nc1ccc(S(=O)(=O)N2CCN(S(=O)(=O)c3cccs3)CC2)cc1,6.03% (inactive)
10,Cc1ccc(SCCN2C(=O)NC(C)(C)C2=O)cc1,-11.7% (inactive)
11,COc1cc([N+](=O)[O-])ccc1NC(=O)COC(=O)CCOc1ccc(C)cc1,-5.41% (inactive)
12,O=C(Nc1ccc([N+](=O)[O-])cc1)OCCc1ccccn1,-2.63% (inactive)
13,CC(C)Oc1ccc(CC(=O)NNC(=S)Nc2ccc(Br)cc2)cc1,-8.93% (inactive)
14,Nc1ccccc1C(=O)NC1CCCCNC1=O (stereo unspecified),-4.31% (inactive)
15,Cc1ccc([C@H]2N[C@]3(CCCN(CC4CCCCC4)C3=O)[C@H]3C(=O)N(Cc4ccccc4)C(=O)[C@@H]23)cc1,-0.53% (inactive)
16,N#Cc1c(N)sc2c1CCN(C(=O)OCc1ccccc1)C2,-19.6% (inactive)
17,O=C(Nc1ccc2c(c1)OCCO2)C1c2ccccc2OCC(=O)N1Cc1ccccn1 (stereo unspecified),-12.5% (inactive)
18,O=C(c1ccc(N2CCCC2=O)cc1)N1CCN(c2ccc(C(F)(F)F)cc2[N+](=O)[O-])CC1,44% (active)
19,CC(=O)c1cc(C#N)c(SCC(=O)Nc2nccs2)nc1C,-13.3% (inactive)

row,Structure (SMILES),inhibition
1,Cn1nccc1C(=O)NC1CCCc2c1cnn2-c1ccc(F)cc1F (stereo unspecified),28.7% (active)
2,O=C(Nc1ccccc1C(=O)NCC1CCCO1)c1ccccc1F (stereo unspecified),-7.11% (inactive)
3,Cc1ccc(N2C(=O)CC(Sc3ncn[nH]3)C2=O)cc1 (stereo unspecified),-12.5% (inactive)
4,Fc1ccccc1CNC(=S)Nc1ccc(Cl)cc1,7.2% (inactive)
5,CCNC(=O)c1cc2c(c(-c3cccc(-c4cncnc4)c3)n1)[C@H](CCO)N(C(C)=O)C2,-11.6% (inactive)
6,CCOC(=O)C1C(=O)C=C(c2ccc(OC)cc2)CC1c1ccco1 (stereo unspecified),-9.22% (inactive)
7,O=C(O)CCCCCCCCc1cn(CN2C(=O)c3ccccc3C2=O)nn1,12.6% (inactive)
8,COc1ccc(C)c(Cn2c(-c3nonc3N)nc3ccccc32)c1,-35.1% (inactive)
9,CCN(CC(=O)Nc1ccc2c(c1)OCO2)S(=O)(=O)c1ccccc1,-6.57% (inactive)
10,Cc1nn(Cc2ccc(F)cc2)c(C)c1NC(=O)c1noc2c1CCc1ccccc1-2,24.5% (active)
11,Cn1c(NCc2cccnc2)nc2cc(-c3ccc(F)cc3)sc2c1=O,-2.34% (inactive)
12,Cc1ccc(S(=O)(=O)N2CCC(=O)N([C@H](COCc3ccccc3)C(C)C)CC2)cc1,41.5% (active)
13,CCCOCC(O)CC(CC)C(=O)NNC(=S)Nc1ccccc1 (stereo unspecified),1.16% (inactive)
14,CC(C)(C)n1nc2c(c1NC(=O)c1cc3ccccc3o1)CSC2,-14.9% (inactive)
15,Cc1cc(S(=O)(=O)NCC(C)C)ccc1OCC(=O)NC1CC1,7.62% (inactive)
16,O=C(c1cc(COc2c(F)cccc2F)on1)N1CCSCC1,-8.58% (inactive)
17,CCS(=O)(=O)c1ccc(C(=O)NC)c(Cl)c1Cl,-11.1% (inactive)
18,O=C(NCC(c1cccs1)N1CCOCC1)c1cc(Cl)ccc1[N+](=O)[O-] (stereo unspecified),10.5% (inactive)
